Laboratory results taken from PubChem BioAssay AID1745850 (National Center for Advancing Translational Sciences (NCATS), 2022).
The whole screen tested about 2,100 compounds, of which about 260 (12%) were called active. Not shown: some 58% with an inconclusive outcome. Calls follow the shape of the dose curve; as a rule, active = well fitted cell-killing curve with a large enough effect; inconclusive = small, poorly fitted or top-dose-only effect, or effect the other way; inactive = flat fitted curve, though single readings scatter. The list shows a part of the results. Where a call stands in place of a potency, no number is given.

experiment: Viability Counterscreen for Confirmatory qHTS for Inhibitors of ATXN expression; settings: HEK-293 ATXN2-luc cells viability, CellTiter-Fluor, 24 h; also: nearly all actives have a fitted effect of over 50% in size
Summary of the method: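 Luminescence read-out (SteadyGlo, 5 min) followed a 30 min Gly-Phe-AFC (25 uM final) viability fluorescence read. ATXN2-luciferase reporter cells were exposed 24 h to a dilution series. Medium-only wells served as the 100% inhibition reference.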
Potency is read from the fitted curve at half-maximal effect.

Question: Which Potency does the source give for Cc1[nH]n(-c2ccccc2)c(=O)c1C=Nc1cccc2cccnc12 here?
Answer: The Potency was “inactive”.

Question: With Cc1ccc(SC2=C(Sc3ccc(C)cc3)C(=O)c3ccccc3C2=O)cc1 as the compound, how does the Potency read?
Answer: The Potency was “inactive”.

Question: With COc1cc(OC)cc(-c2cc3nc(C)c(CCC(=O)O)c(C)n3n2)c1 as the compound, how does the Potency read?
Answer: Its Potency is “inactive”.

Question: For CCN1CCS/C1=C\C=C\C1=[N+](CC)CCS1, which Potency is on record?
Answer: Its Potency is 25.1 µM (active).

Question: With CCOC(=O)c1ccc2ncc(C(=O)OCC)c(Nc3ccc(N4CCOCC4)cc3)c2c1 as the compound, how does the Potency read?
Answer: Its Potency is 3.16 µM (active).

Question: For CCCC(=O)Nc1c(C(=O)OCC)[nH]c2ccccc12, which Potency is on record?
Answer: The Potency was “inactive”.

Question: With Cc1ccc(S(=O)(=O)c2c(N)n(CC3CCOC3)c3nc4ccccc4nc23)cc1 (stereo unspecified) as the compound, how does the Potency read?
Answer: The Potency was “inactive”.

Question: For Fc1ccc2[nH]c3c(NCc4ccccc4)ncnc3c2c1, which Potency is on record?
Answer: Its Potency is “inactive”.

Question: With CCn1ccnc1CN1CCCC(C(=O)c2ccc3cc(OC)ccc3c2)C1 (stereo unspecified) as the compound, how does the Potency read?
Answer: The Potency was “inactive”.

Question: With C/C(=N\NC(=O)C12CCC(C)(C(=O)O1)C2(C)C)c1ccccc1O (stereo unspecified) as the compound, how does the Potency read?
Answer: The Potency was “inactive”.

Question: For OCCN1CCN(C(=S)c2ccc(-c3ccccc3)cc2)CC1, which Potency is on record?
Answer: Its Potency is “inactive”.

Question: Which Potency does the source give for Cc1ccc(Sc2nnc(Cc3ccccc3)c3ccccc23)cc1 here?
Answer: The Potency was “inactive”.

Question: With Cc1ccc(Cc2cnc(NC(=O)/C(C#N)=C/c3ccc(-c4cccc([N+](=O)[O-])c4)o3)s2)cc1 as the compound, how does the Potency read?
Answer: Its Potency is 22.4 µM (active).

Question: With O=C(NN=Cc1ccc(O)cc1O)c1ccccc1NS(=O)(=O)c1cccs1 as the compound, how does the Potency read?
Answer: Its Potency is “inactive”.

Question: For O=C(CNC(=O)c1cccc(Br)c1)N/N=C/c1cc(Br)cc(Br)c1O, which Potency is on record?
Answer: Its Potency is “inactive”.

Question: With O=C(Nc1cccc(Br)c1)Oc1cccc2cccnc12 as the compound, how does the Potency read?
Answer: The Potency was “inactive”.

Question: With Cn1nnnc1Sc1ncnc2scc(-c3ccc[nH]3)c12 as the compound, how does the Potency read?
Answer: Its Potency is 12.6 µM (active).

Question: With OCCNc1c2ccccc2nc2c(F)c(F)c(F)c(F)c12 as the compound, how does the Potency read?
Answer: The Potency was “inactive”.

Question: With Cc1cc(C)cc(NC(=O)CCc2nc3sc4c(c3c(=O)[nH]2)CCCC4)c1 as the compound, how does the Potency read?
Answer: Its Potency is “inactive”.

Question: For C/C(=N\NC(=O)C(C)n1nc(C)c([N+](=O)[O-])c1C)c1ccccc1O (stereo unspecified), which Potency is on record?
Answer: The Potency was “inactive”.

Question: Which Potency does the source give for C=CCn1c(COc2ccccc2)nnc1SCC(=O)N/N=C/c1cc(Cl)ccc1O here?
Answer: The Potency was “inactive”.

Question: For N#Cc1nc(COc2ccc(-c3ccccc3)cc2)oc1NCc1cccnc1, which Potency is on record?
Answer: Its Potency is “inactive”.

Question: Which Potency does the source give for COc1ccc2nc(C)cc(NCc3cccc(C(F)(F)F)c3)c2c1 here?
Answer: Its Potency is 22.4 µM (active).

Question: For CCC1=C(OC(=O)N(CC)CC)N2C(=O)OC(=NCCc3c[nH]c4ccccc34)[C@]2(Cc2ccccc2)[C@H]2C1=CC[C@H]1C(=O)N(c3ccccc3)C(=O)[C@H]12, which Potency is on record?
Answer: The Potency was “inactive”.

Question: With O=C(/C=C/c1ccccc1)c1cc(Br)ccc(=O)c1O as the compound, how does the Potency read?
Answer: Its Potency is 22.4 µM (active).

Question: For COc1ccc(CN2CCCN(S(=O)(=O)c3ccc(Br)cc3)CC2)cc1, which Potency is on record?
Answer: The Potency was “inactive”.

Question: With COC(=O)c1c(NC(=O)c2ccc([N+](=O)[O-])o2)sc2c1CCN(C(C)C)C2 as the compound, how does the Potency read?
Answer: Its Potency is 28.2 µM (active).

Question: Which Potency does the source give for O=C(NCc1ccccc1Cl)C1CCCN(C(=O)Nc2ccc(F)cc2)C1 (stereo unspecified) here?
Answer: Its Potency is “inactive”.

Question: For Cn1c(CCc2nc3ccccc3[nH]2)nnc1SCC#N, which Potency is on record?
Answer: Its Potency is “inactive”.

Question: With Cc1cc(Cl)ccc1-c1cc2nc(NCCCN(C)C)n(C)c(=O)c2s1 as the compound, how does the Potency read?
Answer: Its Potency is “inactive”.

Question: Which Potency does the source give for Cc1cc(SCC(=O)NN)c2cc(Br)ccc2n1 here?
Answer: Its Potency is “inactive”.

Question: With CCc1ccc(C(=O)NNC(=O)C2CCN(c3ncnc4sc(C)c(C)c34)CC2)cc1 as the compound, how does the Potency read?
Answer: Its Potency is “inactive”.

Question: With Cc1ccc(-c2nnc(N3CCC(C)CC3)c3ccccc23)cc1C as the compound, how does the Potency read?
Answer: Its Potency is “inactive”.

Question: With Cc1ccc(NC(=O)c2ccc(-c3nn(C)c(=O)c4ccccc34)cc2)cc1 as the compound, how does the Potency read?
Answer: Its Potency is “inactive”.

Question: With Nc1ccc(Oc2ccccc2-c2ccccc2)cc1 as the compound, how does the Potency read?
Answer: Its Potency is “inactive”.

Question: For COc1ccc(/C=C/C(=O)c2ccc([N+](=O)[O-])o2)cc1OC, which Potency is on record?
Answer: The Potency was 8.91 µM (active).

Question: Which Potency does the source give for O=[N+]([O-])c1ccc(C[n+]2cccc3ccc4cccnc4c32)cc1 here?
Answer: Its Potency is “inactive”.

Question: Which Potency does the source give for Cc1cc(OCCCCCn2ccnc2)cc(C)c1Cl here?
Answer: Its Potency is “inactive”.

Question: Which Potency does the source give for Cc1cccc2sc(NNC(=O)c3ccc(S(=O)(=O)N4CC(C)CC(C)C4)cc3)nc12 (stereo unspecified) here?
Answer: The Potency was 11.2 µM (active).

Question: With Cc1nn(-c2ccccc2)c2nc(-c3cccs3)cc(C(=O)NN)c12 as the compound, how does the Potency read?
Answer: Its Potency is “inactive”.

Question: With O=C(NC(=S)N1CCN(c2ccc(F)cc2)CC1)c1cccs1 as the compound, how does the Potency read?
Answer: Its Potency is “inactive”.

Question: Which Potency does the source give for CCN1CC2=C(OC(N)=C(C#N)C2c2cccs2)/C(=C\c2cccs2)C1 (stereo unspecified) here?
Answer: Its Potency is “inactive”.

Question: Which Potency does the source give for CCCCOc1ccccc1NC(=O)c1scc2c1OCCO2 here?
Answer: Its Potency is “inactive”.

Question: Which Potency does the source give for COc1ccc(-c2n(CC(=O)OC3CC(C)CCC3C(C)C)c3ccccc3[n+]2C)cc1 (stereo unspecified) here?
Answer: The Potency was 10 µM (active).

Question: For O=C(NC(c1ccccc1)c1ccc2ccccc2n1)C1CCN(CCOc2ccc(Cl)cc2Cl)CC1 (stereo unspecified), which Potency is on record?
Answer: The Potency was 25.1 µM (active).

Question: Which Potency does the source give for COc1cnc(-c2ccccn2)nc1NC(C)C here?
Answer: The Potency was 10 µM (active).

Question: With CCc1noc(C)c1C(=O)N1CCSC1=Nc1cccc(Cl)c1C as the compound, how does the Potency read?
Answer: The Potency was “inactive”.

Question: With O=[N+]([O-])c1ccc(O)c(/C=N/Nc2ncnc3c2cnn3-c2ccccc2)c1 as the compound, how does the Potency read?
Answer: The Potency was 12.6 µM (active).

Question: Which Potency does the source give for CCN(CC)c1ccc(/C=N/NC(=O)CNC(=O)C2COc3ccccc3O2)c(O)c1 (stereo unspecified) here?
Answer: Its Potency is “inactive”.

Question: Which Potency does the source give for Cc1cc(C)c(C)c(OC(=O)c2sc(Cl)nc2C)c1 here?
Answer: The Potency was 28.2 µM (active).

Question: For Cn1c(S(=O)(=O)c2ccc([N+](=O)[O-])cc2)nc(Br)c1Br, which Potency is on record?
Answer: The Potency was “inactive”.

Question: For NNc1ncnc2sc3c(c12)CCC3, which Potency is on record?
Answer: The Potency was “inactive”.

Question: With COC(=O)c1ccsc1NC(=O)CN1CCN(Cc2ccc3c(c2)OCO3)CC1 as the compound, how does the Potency read?
Answer: Its Potency is “inactive”.

Question: Which Potency does the source give for NCCCCCc1nnc(SCc2ccccc2Cl)o1 here?
Answer: Its Potency is “inactive”.

Question: Which Potency does the source give for COc1ccc(O)c(/C=N/NC(=O)CSc2nnc(C)n2-c2ccccc2)c1 here?
Answer: Its Potency is “inactive”.

Question: Which Potency does the source give for C=CCOC(=O)C1=C[C@@H](c2ccc3c(c2)OCO3)C[C@@H](OCCCCO)O1 here?
Answer: Its Potency is “inactive”.

Question: With O=C(Nc1ccc[n+](CC(=O)c2cccc3ccccc23)c1)c1ccccc1 as the compound, how does the Potency read?
Answer: Its Potency is 3.16 µM (active).

Question: For CSc1ncnc2c1ncn2CC(=O)C1CCC2C3CCC4=CC(=O)CCC4(C)C3CCC12C (stereo unspecified), which Potency is on record?
Answer: The Potency was 17.8 µM (active).

Question: For C/C(=N\NC(=O)CN1CCCCC1)c1ccccc1O, which Potency is on record?
Answer: The Potency was “inactive”.

Question: With COCc1cc(CN2CCCC2)c(O)c2ncccc12 as the compound, how does the Potency read?
Answer: Its Potency is “inactive”.

Question: For COc1ccc(C(=O)NC(=C(Cl)Cl)S(=O)(=O)c2ccc(C)cc2)cc1, which Potency is on record?
Answer: The Potency was “inactive”.
